Measurements taken from PubChem BioAssay AID504332 (National Center for Advancing Translational Sciences (NCATS), 2011).
Hit rate of the full screen: of about 350,000 compounds, about 31,000 (8.9%) were called active. About 15% were inconclusive and are not listed. The sample holds actives, similar compounds and a random draw of the others, so the mix is not that of the screen. Unmarked numbers belong to inactive results. The call rests on the fitted dose curve; in most records, active means well fitted inhibition curve with a large enough effect; inconclusive means small, poorly fitted or top-dose-only effect; inactive means no such curve, though single readings can be large or run the other way.

What follows are molecules tested against Histone-lysine N-methyltransferase EHMT2 (Homo sapiens) (UniProt Q96KQ7) (assay: qHTS Assay for Inhibitors of Histone Lysine Methyltransferase G9a). Conditions: G9a H3K9 monomethylation, AlphaScreen, 2 h; series mostly up to 59 µM; activity, negative = inhibition: at the top concentration.
In short: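 Enzyme 20 nM + cpd, 15 min RT; add b-H3K9 pep 500 nM / SAM 20 uM; 2 h RT; anti-H3K9me1 Ab 0.5 ug/mL + SA donor / anti-rabbit acceptor beads 20 ug/mL each, 10 min; AlphaScreen read.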
Further: nearly all actives have a fitted effect of over 75% in size.
On the % scale 0 is the no-effect control and ±100 the full control effect; potency means the concentration at half of the fitted maximal effect.

Histone-lysine N-methyltransferase EHMT2 (Homo sapiens), sequence (Q96KQ7 913-1193 limits assumed): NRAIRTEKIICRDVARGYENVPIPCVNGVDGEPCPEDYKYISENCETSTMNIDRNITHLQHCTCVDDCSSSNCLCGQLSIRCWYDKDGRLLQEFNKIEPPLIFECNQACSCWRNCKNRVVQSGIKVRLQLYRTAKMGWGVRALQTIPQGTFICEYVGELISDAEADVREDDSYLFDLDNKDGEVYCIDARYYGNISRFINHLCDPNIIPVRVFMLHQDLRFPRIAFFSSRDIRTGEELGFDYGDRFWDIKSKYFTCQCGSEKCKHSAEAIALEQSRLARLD

| SMILES | activity, negative = inhibition | Potency |
| --- | --- | --- |
| COc1ccc2sc(N(CCCN(C)C)C(=O)c3ccc(S(=O)(=O)N(C)C4CCCCC4)cc3)nc2c1 | -7.7% [at 2.33 µM] | – |
| CCc1ccc(CNC(=O)c2cc3c(=O)n(CC)c4ccccc4c3s2)cc1 | -20.7% | – |
| CCOc1ccc(/C=N\NC(=O)c2c(C)nc3cc(C)ccn23)cc1 | 18% [at 0.501 µM] | – |
| O=C(OCC1OC(Oc2ccc(O)cc2)C(O)C(O)C1O)c1ccccc1 (stereo not drawn) | 2.48% [at 12.7 µM] | – |
| CCOc1ccc(-c2n[nH]c3c2C(c2ccccc2OC)N(c2ccc(Br)cc2)C3=O)cc1 (stereo not drawn) | 3.64% | – |
| O=C(CC(c1cccs1)N1Cc2ccccc2C1=O)Nc1ccc(F)cc1F (stereo not drawn) | -1.76% | – |
| COC(=O)c1ccc(Sc2ccc(F)cc2)c(N)c1 | – | 28.2 µM (active) |
| CCc1ccc(NC2Nc3cc(C)nn3S2)cc1 (stereo not drawn) | – | 1 µM (active) |
| CCC(CC)COC(=O)C1=C(C)NC(=O)NC1c1ccc([N+](=O)[O-])cc1 (stereo not drawn) | 24.1% [at 102 µM] | – |
| CN(C)S(=O)(=O)c1ccc(N2CCCC2=O)c([N+](=O)[O-])c1 | 20.3% | – |
| c1nc(COc2nsnc2N2CCOCC2)cs1 | 15.5% [at 2.33 µM] | – |
| COc1ccc(C(=O)OCC(=O)Nc2ccc3[nH]c(=O)[nH]c3c2)c(OC)c1OC | 4.23% [at 0.501 µM] | – |
| CN(C)S(=O)(=O)c1cccc(NC(=O)COc2ccc3ccccc3c2)c1 | -10.1% [at 12.7 µM] | – |
| CN(CC1CCCN(CCc2cccc(C(F)(F)F)c2)C1)C(=O)c1ccc2nc[nH]c2c1 (stereo not drawn) | -8.11% [at 102 µM] | – |
| C/C(=N\NC(=O)NC1CCCCC1)c1ccc(OC(F)F)cc1OC(F)F | 7.82% [at 102 µM] | – |
| CCN(CC)S(=O)(=O)c1ccc(C)c(NC(=O)COc2ccc(Br)cc2Cl)c1 | 13.3% | – |
| Cc1nn(-c2ccccc2)c(Cl)c1C(=O)Nc1ccccc1 | 50.1% [at 12.7 µM] | – |
| COc1ccc(C(=O)NC(=S)NC2CCCCC2)cc1 | – | 39.8 µM (active) |
| Cc1ccccc1OCC(=O)N(Cc1cccc(F)c1)C1CCS(=O)(=O)C1 (stereo not drawn) | 65.3% [at 102 µM] | – |
| CC(=O)c1ccc(N2CCN(c3nc4c(S(=O)(=O)c5ccccc5)nnn4c4ccc(Cl)cc34)CC2)cc1 | 6.74% | – |
| CCS(=O)(=O)Nc1ccc(C(=O)NCCSc2ccccc2)cc1 | – | 79.4 µM (active) |
| COCCSc1nnc(NC(=O)CCS(=O)(=O)Cc2ccccc2)s1 | 15.9% [at 102 µM] | – |

| SMILES | activity, negative = inhibition | Potency |
| --- | --- | --- |
| Cc1ccccc1OCCC(=O)OCC(=O)NCCc1ccc(S(N)(=O)=O)cc1 | -2.83% [at 12.7 µM] | – |
| O=C(COc1ccc(Cl)cc1)Nc1ccc(-c2nc3cc(Cl)ccc3o2)c(O)c1 | 35.9% | – |
| Cc1c(C(=O)N(C)C)sc2c1c(=O)n(-c1ccc(F)cc1)c(=O)n2CC(=O)N(C)c1ccccc1 | 1.6% | – |
| Cc1cc(C(=O)Nc2nnc(C3CC3)s2)c(C)s1 | 11.4% [at 12.7 µM] | – |
| CN(Cc1ccccc1)Cc1ccccc1F | – | 8.91 µM (active) |
| COc1cc(NC(=O)CSc2nc3nc(C)c(Cc4ccc(C)cc4)c(C)n3n2)cc(OC)c1OC | 7.15% | – |
| CCN(C(=O)COc1ccc(C(=O)c2ccccc2)cc1)c1ccccc1 | -6.14% | – |
| COc1ccc(C2OC(=O)CC2C(=O)NC(C)C)cc1 (stereo not drawn) | – | 28.2 µM (active) |
| COc1ccc2c(c1)c(=O)c(C(=O)c1ccccc1)cn2CC(=O)Nc1ccc2c(c1)OCCO2 | -5.72% | – |
| CCCCN(C(=O)CSCC(=O)Nc1ccc(OC)cc1)c1c(N)n(CCC)c(=O)[nH]c1=O | 19.8% [at 2.33 µM] | – |
| CN(C)N=Nc1ccc2nc[nH]c2c1 | – | 1.78 µM (active) |
| CN1CCN(c2oc(-c3ccc(COc4ccc(Cl)cc4)o3)nc2C#N)CC1 | – | 11.2 µM (active) |
| CC1=C(c2ccc(C)c(C)c2)S(=O)(=O)NC1=NCc1ccccc1Cl | -30.7% | – |
| CC(=O)NCC(=O)NC1CCCc2c1cnn2-c1ccccc1F (stereo not drawn) | 11.3% [at 0.501 µM] | – |
| COc1cc2c(C(=O)N(C)c3cc(Cl)ccc3OC)cn(C)c(=O)c2cc1OC | 23.4% [at 102 µM] | – |
| COc1ccc([C@@H]2[C@@H]3C(=O)N(C(C)(C)C)C(=O)[C@@H]3[C@]3(Cc4ccccc4)C(=O)N(c4cccc(Br)c4)C(=O)N23)cc1 | -84.6% [at 2.33 µM] | – |
| CSc1ccc(Cl)c(C(=O)OCC(=O)N2CCNC2=O)c1 | 11.9% [at 12.7 µM] | – |
| COc1ccccc1C(=O)NCCC(=O)NC1=NCCS1 | 43% [at 12.7 µM] | – |
| COCCn1cnnc1SCC(=O)Nc1cccc(S(=O)(=O)N2CCCCC2)c1 | -9.19% [at 12.7 µM] | – |
| Cc1cccc(C(=O)Nc2ccc(Oc3cnccn3)cc2)c1 | -1.31% [at 2.33 µM] | – |
| COc1ccc(NC(C)=O)cc1NC(=O)CN1CCN(c2ccc(F)cc2)CC1 | 2.49% | – |
